# Compound activity: PubChem BioAssay, National Center for Advancing Translational Sciences (NCATS)
# This is a sample that favours compounds with a hit; in the whole collection about 8% have one here.
# SW480 rereplic = A quantitative high throughput screen for small molecules that induce DNA re-replication in SW480 colon adenocarcinoma cells. SW480 DNA re-replication, Hoechst DNA content imaging, 48 h. Potency, µM (series often up to 46.1 µM), for inactives: at the highest dose re-replication activation, most hits filed as activators. hit rate 1.8% among 340,000. AID 624297, 2012; further: % of control where 0% means no effect; nearly all actives have a fitted effect of over 55% in size
#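 DNA re-replication was detected as more nuclei of elevated Hoechst intensity after 48 hr exposure to compound (23 nL pinned per well of 250 cells).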
# KB-V1 cytotox = qHTS assay for MDR1-selective chemotherapeutics: Primary screen using the drug-selected MDR subline cells KB-V1; KB-V1 MDR cells viability, CellTiter-Glo, 72 h; Potency, µM (highest dose often 46.1 µM), most hits filed as cytotoxic; AID 1347076, 2019; hit rate 3.4% among 400,000; further: on the % scale 0 is the no-effect control and ±100 the full control effect; nearly all actives have a fitted effect of over 60% in size
#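 Readout: CellTiter-Glo luminescence, 10 min after addition. Cells: KB-V1 MDR subline, 72 h at 37 degrees C with compound. Analysis: corrected, normalized data fitted to concentration-effect curves.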
# HT1080-NT tox = qHTS for induction of synthetic lethality in tumor cells producing 2HG: qHTS for the HT-1080-NT fibrosarcoma cell line. HT-1080-NT fibrosarcoma viability, CellTiter-Glo ATP luminescence, 48 h. Potency, µM (highest dose often 46.1 µM), for inactives: at the highest dose activity, negative = less viability, actives largely listed as cytotoxic. hit rate 1.6% among 360,000;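 further: NT is the 2HG producing partner of a matched IDH1 knockdown line; 0% = DMSO-treated cells and -100% = media-only wells without cells; nearly all actives have a fitted effect of over 55% in size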
#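 Viability by CellTiter-Glo luminescence after 48 h compound exposure at 37C of HT-1080-NT cells (750/well, RPMI, 5% FBS). % activity scaled between DMSO wells and medium-only wells, then curve-fitted and categorized by curve class.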
# MCF10A rerep = A quantitative high throughput screen for small molecules that induce DNA re-replication in MCF 10a normal breast cells; MCF 10A DNA re-replication, Hoechst nuclear intensity, 48 h; Potency, µM (titrated, usually from 46.1 µM), inactives show top-dose activity, positive = re-replication, most hits filed as activators; hit rate 2.9% among 350,000; AID 624296, 2012; further: % of control where 0% means no effect; nearly all actives have a fitted effect of over 50% in size
# HT1080 IDH1KD tx = qHTS for induction of synthetic lethality in tumor cells producing 2HG: qHTS for the HT-1080-IDH1KD cell line; AID 686971, 2013; HT-1080 IDH1 knockdown viability, ATP luminescence, 48 h; hit rate 2% among 360,000; Potency, µM (series often up to 46.1 µM), without a hit: at the top dose activity, negative = toxicity, most hits filed as cytotoxic;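 further: 0% = DMSO wells and -100% = cell-free medium wells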
#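 Assay cells: HT-1080 with IDH1 knockdown, 750 per well, RPMI/5% FBS. Exposure: 48 h at 37 °C following 2 h pre-incubation. Read: CellTiter-Glo luminescence; fitted concentration-response, curve class assigned.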
# KB-3-1 cytotox = qHTS assay for MDR1-selective chemotherapeutics: Primary screen using the parental adenocarcinoma cell KB-3-1. KB-3-1 viability, CellTiter-Glo ATP luminescence, 72 h. hit rate 1.4% among 400,000. AID 1347075, 2019. Potency, µM (series often up to 46.1 µM), usual class: cytotoxic; further: on the % scale 0 is the no-effect control and ±100 the full control effect; nearly all actives have a fitted effect of over 60% in size
#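 Parental KB-3-1 adenocarcinoma cells in phenol-red-free DMEM with 10% FBS were pin-treated with compounds at several concentrations, incubated 72 h at 37 °C, and viability read by CellTiter-Glo luminescence; concentration-effect curves were fitted after normalization.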
# The depositor's hits bear a star; i = inactive; ? = inconclusive; . = not tested or not shown; ! = a repeat was not active; [ ] = another dose, or the depositor's remark. The call rests on the fitted dose curve; in most records, active means well fitted curve in the direction sought with a large enough effect; inconclusive means small, poorly fitted or top-dose-only effect, or another doubt; inactive means no such curve, though single readings can be large; an effect the other way counts as inactive or inconclusive. Potency means the concentration at half of the fitted maximal effect.
SMILES,SW480 rereplic,KB-V1 cytotox,HT1080-NT tox,MCF10A rerep,HT1080 IDH1KD tx,KB-3-1 cytotox
CCOC(=O)N1CCN(S(=O)(=O)c2ccc(C(=O)NNc3nc4c(C)cccc4s3)cc2)CC1,?,i,?,?,?,?
Cc1ccc(CN2CC(C(=O)NCC(=O)Nc3c(C)cccc3C)CC2=O)cc1 (configuration not stated),-1.0%,?,-4.5%,0.1%,11.7%,i
Cn1c(=O)c2c(nc(NCc3cccnc3)n2Cc2cccc(C(F)(F)F)c2)n(C)c1=O,-2.5%,?,20.6µM*,9.0%,1.9%[9.24 µM],i
CC(SC(=S)N1CCOCC1)C(=O)O (configuration not stated),2.7%[9.22 µM],?,-17.1%,6.3%,-5.2%,i
CCN1CCN(c2cc(C)c3cc(NC(=O)c4ccc(OC)c(OC)c4)ccc3n2)CC1,?,4.11µM*!,-25.2%,4.1%,?,3.66µM*!
COc1ccc(-c2cc(-c3ccccc3)c(C#N)c(S(C)=O)n2)cc1 (configuration not stated),?,i,?,5.17µM*,?,?
CC(=O)NC(=O)c1ccc(-c2ccc(Cl)cc2)o1,-13.4%,8.2µM*,24.2%,-0.9%,19.9%,?
CS(=O)(=O)N(CC(=O)NCc1ccncc1)c1ccc(Cl)c(Cl)c1,-3.0%,i,1.3%,-6.4%,16.4%,i
Cc1cc(Br)ccc1OCCCCN1CCC(C)CC1,?,?,-28.3%,7.31µM*,-22.6%,i
O=S(=O)(c1ccccc1)N1CCC(O)(CSc2ccccc2)CC1,17.5%,i,23.1µM*,26.5%,-24.5%,i
CC1CCCN(C(=S)SCC(=O)c2cc(Br)cc(Br)c2O)C1 (configuration not stated),24.2%,i,-15.6%,?,-27.4%,i
CCOC(=O)[C@]12CCCC=C1N(Cc1ccco1)C(=O)[C@H](CC(=O)N1CCN(C(=O)c3ccco3)CC1)C2,.,i,24.7%,.,13.2%,i
COC(=O)C1=CN(c2ccc(OC)cc2OC)C(N)=C(C#N)C1c1ccccc1F (configuration not stated),.,?,1.46µM*,.,0.731µM*,1.46µM*
Oc1ccc(/C=N/Nc2nc(-c3ccc(Cl)cc3)cc(C(F)(F)F)n2)cc1,?,?,?,?,16.4µM*,?
CC1CCCCN1C(=O)Cc1ccc(F)cc1 (configuration not stated),-2.1%,i,11.5%,-2.2%,10.6%,i
O=c1cc(CSc2nc3cc(Cl)ccc3o2)nc2sccn12,1.0%,?,4.8%,1.5%,3.8%,i
S=C(NCCc1ccccc1)N1CCCC1,-14.0%,i,-0.1%,3.3%,-5.3%,i
FC(F)(F)c1ccc(N2CCOCC2)c(Nc2nc3ccccc3n3cnnc23)c1,?,?,?,23.1µM*,?,?
O=C1c2ccccc2NC(c2ccc(Br)s2)N1O (configuration not stated),23.1%,?,?,23.1µM*,?,?
Cc1cccc(NC(=O)c2nc[nH]c2C(=O)Nc2cccc(C)c2)c1,15.6%,i,-25.5%,?,?,i
CC(SCc1ccccc1)C(=O)Nc1ccc2c(c1)OCO2 (configuration not stated),-9.3%,18.4µM*,5.4%,0.8%,3.8%,i
COc1ccc(NC(=O)CCN2C(=O)c3ccccc3C2=O)c(OC)c1,0.9%,i,-1.9%,-2.5%,-6.3%,i
CC(C)COc1ccc(CN=C(N)N=C(N)N)cc1Cl,-8.0%,i,?,?,?,13µM*
